Screens as filed in PubChem BioAssay.
SMN2 splice up: increases expression of the SMN2 splice variant; HEK293 SMN2-luciferase splicing reporter, luminescence, 30-36 h; Potency, µM (titrated, usually from 46.1 µM), most hits filed as activators; hit rate 2.8% among 210,000; AID 1458; also: nearly all actives have a fitted effect of over 55% in size
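HEK293 cells carry an SMN2 minigene-luciferase reporter in which exon 7 inclusion puts luciferase in frame. Cells were seeded at 2000 cells/well, attached for 10-12 hours, then exposed to compounds for 30-36 hours at 37C before ONE-Glo luminescence.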
ELG1 genotox: genotoxicity induction in ELG1-luciferase HEK293T cells | AID 504466 | Potency, µM (titrated, usually from 46 µM), most hits filed as activators | HEK293T ELG1-luciferase reporter, luminescence, 16 h | hit rate 1.3% among 330,000; also: nearly all actives have a fitted effect of over 60% in size
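Step 1: seed 2,000 HEK293T ELG1-luciferase cells per well. Step 2: add compound or DMSO, incubate 16 hr at 37 °C. Step 3: ONE-Glo, 30 min at room temperature, read luminescence.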
FLuc modulator: firefly luciferase modulation, counter-screen for miR-21 project; P08659; purified FLuc, Km substrates, luminescence inhibition; Potency, µM (top dose mostly 57.5 µM), actives largely listed as inhibitors; hit rate 6.9% among 360,000; AID 588342; also: nearly all actives have a fitted effect of over 55% in size
Target sequence (P08659 whole entry, looked up): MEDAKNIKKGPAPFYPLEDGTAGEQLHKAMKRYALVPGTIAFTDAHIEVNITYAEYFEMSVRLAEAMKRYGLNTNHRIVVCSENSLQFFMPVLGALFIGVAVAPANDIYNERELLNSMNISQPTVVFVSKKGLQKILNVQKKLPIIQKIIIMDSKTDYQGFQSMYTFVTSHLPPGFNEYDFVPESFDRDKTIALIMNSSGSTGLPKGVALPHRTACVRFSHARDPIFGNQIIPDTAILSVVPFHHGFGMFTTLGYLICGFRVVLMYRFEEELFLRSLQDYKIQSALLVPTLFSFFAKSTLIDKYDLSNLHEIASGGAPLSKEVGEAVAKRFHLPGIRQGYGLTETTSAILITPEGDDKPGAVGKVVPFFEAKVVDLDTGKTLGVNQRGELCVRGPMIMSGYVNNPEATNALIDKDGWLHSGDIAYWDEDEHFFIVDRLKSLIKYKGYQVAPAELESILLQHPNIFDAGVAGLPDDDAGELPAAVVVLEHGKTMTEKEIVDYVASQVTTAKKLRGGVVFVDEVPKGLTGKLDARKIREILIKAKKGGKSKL
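Biochemical qHTS of compounds, final roughly 60 µM downward over six points, against 10 nM purified firefly luciferase using Km concentrations of substrates (10 uM D-luciferin, 10 uM ATP) in Tris acetate pH 7.5 buffer; luminescence output.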
NPC1 prom act: NPC1 promoter activation | Huh7 NPC1 promoter luciferase reporter, 24 h | Potency, µM (highest dose often 9.22 µM), usual class: activators | hit rate 2.4% among 320,000; also: nearly all actives have a fitted effect of over 60% in size
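Luminescence read-out of NPC1 promoter-driven luciferase in stably transfected Huh7 cells; compounds delivered in DMSO and left 24 h at 37C, 5% CO2, qHTS titration format.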
Rab9 prom act: activators of Rab9 promoter. hit rate 2.8% among 320,000. Potency, µM (series often up to 9.22 µM), usual class: activators. Huh7 Rab9 promoter-luciferase reporter, luminescence, 24 h; also: nearly all actives have a fitted effect of over 60% in size
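Huh7 cells stably carrying Rab9 promoter–luciferase reporter, plated 1500 cells/well, compound added after 2 h and incubated 24 h at 37 °C; luciferase luminescence then read after 10 min with detection reagent.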
Numbers stand for hits; – = inactive; ? = inconclusive; · = no result shown; [ ] = dose if it differs, or a comment. Shown are actives, neighbours in structure and some others; about 7.4% of the full set was active somewhere. Calls follow the shape of the dose curve; as a rule, active = well fitted curve in the direction sought with a large enough effect; inconclusive = small, poorly fitted or top-dose-only effect, or another doubt; inactive = no such curve, though single readings can be large; an effect the other way counts as inactive or inconclusive.

SMILES | SMN2 splice up | ELG1 genotox | FLuc modulator | NPC1 prom act | Rab9 prom act
CCOc1cccc(-c2csc(C3COc4ccccc4O3)n2)c1 (stereo not given) | 4µM | ? | 2.1µM | ? | 4µM
COc1ccccc1C(=O)Nc1cc2c(cc1N1CCOCC1)n(C)c(=O)n2C | – | · | – | · | ·
Cc1ccc(F)cc1NC(=O)CCc1c(C)nn(-c2ccc(N3CCCC3)nn2)c1C | · | · | – | · | ·
Cc1cccc(-c2nc(Nc3ccc(N4CCOCC4)cc3)c3ccccc3n2)c1 | – | – | ? | – | –
CCc1ccccc1NC(=O)c1sc2nc(C)cc(C)c2c1N | · | – | ? | – | –
CCOc1ccc(/C=C2\SC(=S)N(CC(=O)NCCCN3CCOCC3)C2=O)cc1 | · | – | 3µM | – | –
CCN1CCN(C(=S)NC(C)c2ccccc2)CC1 (stereo not given) | – | – | – | – | –
CC(C)(C)C(=O)NC(=S)Nc1cccc(C(=O)O)c1 | · | ? | 19µM | 2.8µM | 0.79µM
COc1ccccc1NC(=S)NNC(=O)c1c(Cl)c(C)nn1C | – | – | 15µM | – | –
COCCNc1oc(-c2ccc(Cl)cc2)nc1C#N | ? | ? | 10.7µM | ? | ?
CC(=O)Nc1ccccc1C(=O)C(=O)Nc1cccc(Br)c1 | – | – | – | ? | 2.5µM
COc1ccc(C(=O)Nc2nc(C)c(C)s2)cc1OC | ? | ? | 13.5µM | ? | ?
O=C(Nc1ccc(Cl)c([N+](=O)[O-])c1)c1ccc2c(c1)OCCO2 | · | ? | 6µM | ? | 0.89µM
Cc1nnc(NC(=O)CSc2ccc(-c3ccc(Cl)cc3)nn2)s1 | – | ? | ? | – | –
O=C(CSc1nnc(-c2cccs2)n1Cc1ccco1)Nc1ccc2c(c1)OCO2 | – | – | – | – | –
COc1ccc(-n2nc([N+](=O)[O-])c(=NCCc3ccc(C)cc3)n2O)cc1 | · | – | – | ? | ?
Cc1ccc(C(=O)/C=C/c2cc(C#N)n(C)c2C)cc1 | · | – | 8.5µM | – | –
CC(C)C1O[C@H](/C=C\c2ccccc2)OCC1(C)C (stereo not given in full) | –[9.22 µM] | · | · | · | ·
O=C(/C=C/c1ccc(S(=O)(=O)NCc2ccco2)cc1)NCc1ccccc1Cl | · | – | – | – | –
Cc1nn(-c2ccccc2)c(Cl)c1/C=N/NC(=O)c1[nH]ncc1Br | · | 1.5µM | 0.6µM | 0.32µM | 0.4µM
COc1ccc(/C(C)=N/NC(=O)Cc2ccc(Cl)cc2)cc1 | · | – | – | – | –
O=C(Nc1nnc(S(=O)(=O)N2CCCCCC2)s1)c1ccccc1Cl | · | – | – | – | –
CSC(=[SH+])N=N/C(=C1/C=CC=CN1)c1ccccn1.[Cu][Br] | –[9.22 µM] | · | · | · | ·
Cn1sc(NC(=O)c2cccc(Cl)c2)nc1=O | – | – | 19µM | ? | –
O=C(N/N=C/c1cccc([N+](=O)[O-])c1)c1ccc2c(c1)OCCO2 | 22.4µM | ? | 1.35µM | 3.55µM | 2.24µM
SMILES | SMN2 splice up | ELG1 genotox | FLuc modulator | NPC1 prom act | Rab9 prom act
CCOC(=O)c1ccc2[nH]c(CSc3nnc(-c4cccc(F)c4)n3C)cc(=O)c2c1 | · | · | – | · | ·
COc1ccc(C2CC(c3c(O)n(C4CCCCC4)c(=O)[nH]c3=O)=Nc3ccccc3S2)cc1 (stereo not given) | · | · | – | · | ·
Cc1cccc(C)c1NC(=O)C1=C(O)c2ccccc2N(C)S1(=O)=O | – | – | – | – | –
COc1ccc(OC(C)C(=O)NCc2nc(-c3cccc(C)c3)no2)cc1 (stereo not given) | – | · | – | · | ·
CCc1nc(SCC(=O)Nc2ccc(N(C)C)cc2)c2ccccc2n1 | · | – | – | – | –
CCc1ccc(-c2cn3nc(-c4ccccc4)cnc3n2)cc1 | · | – | – | ? | 2µM
Cc1cccc(N2CCN(C(=O)C3CCN(C(=O)c4cc5sccc5n4C)CC3)CC2C)c1 (stereo not given) | – | · | – | · | ·
Cn1cccc1-c1nc2ccc(NC(=O)c3ccco3)cc2[nH]1 | – | – | 17µM | – | –
COc1ccc(C(=O)CC(=O)c2ccc(OC)cc2)cc1 | · | – | 19µM | – | –
Nc1nc(N2CCCCC2)c(C=O)c(N2CCCCC2)n1 | – | – | – | – | –
O=C(/C=C/c1ccccc1Cl)c1ccccc(=O)c1O | – | – | ? | – | –
CC(=O)Nc1ccc2c(c1)ncn2-c1ccc(C)cc1 | 8.9µM | 9.2µM | 5.4µM | 1.1µM | 1.8µM
O=C(O)c1ccc(/C=C/c2nc3sc4c(c3c(=O)[nH]2)CCC4)cc1 | – | – | 19µM | – | –
C=CC1=C2C=C(C3CC3)N(c3ccc(OC)cc3)C=C2C(=O)C(C)(OC(=O)c2ccco2)C1=O (stereo not given) | –[9.22 µM] | · | · | · | ·
CC1CCN(c2c(NCC3CCC(C(=O)NCCCc4ccccc4)CC3)c(=O)c2=O)CC1 (stereo not given) | · | – | – | – | –
CC1(C)C[C@H]2C3=CCC4[C@@]5(C)CC[C@H](O)[C@@](C)(CO)C5CC[C@@]4(C)[C@]3(C)C[C@@H](O)[C@@]2(CO)[C@@H](O)[C@@H]1O (stereo not given in full) | · | – | · | · | ·
COc1cc(/C=C/C(=O)c2ccc(C)cc2)ccc1OCC#N | – | – | 16.9µM | – | –
CCCCc1ccc(-c2ccc(C)cc2O)nc1 | 22.4µM | 1.46µM | 0.426µM | 0.501µM | 0.631µM
COc1ccc2nc(C)cc(N/N=C/c3ccc(F)cc3)c2c1 | · | – | 16.9µM | – | –
COc1ccc2nc(NCCO)[nH]c2c1 | – | – | – | – | –
O=C(NCC1CCCN1S(=O)(=O)c1cccs1)c1cccc(Cl)c1 (stereo not given) | · | – | – | – | –
Cc1ccc(-c2csc(NC(=O)C3=NN(c4ccccc4)C(=O)CC3)n2)cc1 | – | – | 8.5µM | – | –
CC(=O)c1sc2nc(C)cc(C)c2c1N | ? | – | – | – | –
O=C(CSc1nc2c([nH]c3ccccc32)c(=O)n1-c1ccc(F)cc1)NCc1ccccc1 | · | · | – | · | ·
O=C(CSc1nnc(-c2ccco2)n1-c1ccccc1Cl)Nc1cccc(C(=O)O)c1 | · | – | – | – | –
SMILES | SMN2 splice up | ELG1 genotox | FLuc modulator | NPC1 prom act | Rab9 prom act
COc1ccccc1Oc1ccc(N/C=C/C(=O)c2ccc(C)o2)cc1 | – | – | 7.6µM | ? | ?
CCOC(=O)[C@H]1[C@H]2COc3ccc(Cl)cc3[C@@H]2N2C(=O)CN(CC3CCCO3)C(=O)[C@@]12C (stereo not given in full) | · | – | – | – | –
CC(=O)c1ccc(NCC2COc3ccccc3O2)c([N+](=O)[O-])c1 (stereo not given) | 5.6µM | ? | 17µM | 2.8µM | 1.1µM
N#CCC(=O)Nc1ccc(C(=O)Nc2ccc3c(c2)OCO3)cc1 | · | – | ? | – | –
CCOC(=O)c1ccc(NC(=O)Cn2nnc3ccccc32)cc1 | – | ? | 11µM | 3.5µM | 2.8µM
Cc1cc(/C=N/Nc2ccc([N+](=O)[O-])cn2)c(C)n1-c1ccccc1 | ? | ? | ? | ? | 3.55µM
COc1cc(CCN2C(=O)c3cccc4cccc(c34)C2=O)c(S(=O)(=O)NCCCO)cc1OC | – | – | 21µM | – | –
CCOc1ccc(NC(=O)CCCn2c(=S)[nH]c3ccsc3c2=O)cc1 | – | – | ? | – | –
CC(C)(Oc1ccc(Cl)cc1)C(=O)NCC1CCCO1 (stereo not given) | · | – | – | – | –
CC1=NN(c2ccccc2C(=O)O)C(=O)C1N=Nc1ccccc1 (stereo not given) | · | – | 15µM | – | –
CCCNC(=O)c1oc2ccc3c(c2c1C)C(O)CC(C)(C)O3 (stereo not given) | · | – | – | – | –
